HCV inh: HCV inhibition. Huh7.5.1 HCVcc-Cre infection, luciferase reporter, 44 h. Potency, µM (doses to about 41.8 µM), inactives show at the highest dose activity change, negative = inhibition, actives largely listed as inhibitors. actives 3.4% (n = 340,000); active = well fitted inhibition curve with a large enough effect; inconclusive = small, poorly fitted or top-dose-only effect, or another doubt; inactive = no such curve, though single readings can be large or run the other way
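HCVcc-Cre virus at an moi near 0.5 was added right after compound to cells cultured 4 h from seeding (1,000 cells/well). Luciferase activity was determined 44 h later, 15 min after substrate addition at RT.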
LASV entry inh: blocks Lassa virus binding to or entry into cells. Lassa virus pseudotype entry inhibition, cell reporter. actives 1.2% (n = 300,000). Potency, µM (highest dose often 37.9 µM), without a hit: at the top dose activity change, negative = inhibition, actives largely listed as inhibitors; calls by dose curve; tested in HEK293 cells; also: nearly all actives have a fitted effect of over 50% in size
VACV Venus inh: inhibitors of vaccinia virus (Venus reporter). Vaccinia virus Venus reporter expression, fluorescence. Potency, µM (series often up to 36.5 µM), for inactives: top-dose activity change, negative = inhibition, actives largely listed as inhibitors. actives 0.46% (n = 330,000). AID 720580; calls by dose curve; tested in A549 cells; also: nearly all actives have a fitted effect of over 30% in size
Marburg entry inh: blocks Marburg virus binding to or entry into cells. Marburg virus pseudotyped entry inhibition, cell reporter. Potency, µM (highest dose often 37.8 µM), for inactives: at the highest dose activity change, negative = inhibition, actives largely listed as inhibitors. actives 1.8% (n = 300,000). AID 540276; calls by dose curve; tested in HEK293 cells
VACV mCherry inh: vaccinia inhibition (mCherry reporter); Vaccinia virus mCherry reporter infection, fluorescence; Potency, µM (top dose mostly 36.5 µM), for inactives: at the top dose activity change, negative = inhibition, hits mostly inhibitors; actives 0.63% (n = 310,000); calls by dose curve; tested in A549 cells; also: nearly all actives have a fitted effect of over 35% in size
The depositor's hits bear a star; i = inactive; ? = inconclusive; nt = not tested or not shown; [ ] = remark or other dose. A selection: hits, their analogues and other compounds. The true share with any hit is near 4.6%. % is scaled to controls: 0 for no effect and ±100 for the full control effect; potency is read from the fitted curve at half-maximal effect.

SMILES	HCV inh	LASV entry inh	VACV Venus inh	Marburg entry inh	VACV mCherry inh
COc1ccc(-c2[nH]c(-c3cccc(OC)c3)nc2SCC(=O)Nc2ccc3c(c2)OCO3)cc1	nt	7.94µM*	-8.9%	-13.6%[46.1 µM]	-12.9%
COc1ccc(NC(=O)CN2CCCC2)cc1	3.2%	?	-13.0%	1.3%	-12.2%
COc1ccc([C@@H]2CNC(=O)C2)cc1OC1CCCC1	nt	nt	nt	-38.7%	nt
Cc1cc(O)c2c(c1O)C(=O)[C@]13C(=C2O)C(=O)[C@@H]2[C@@H](O)[C@H]1[C@@H]1[C@H](O)[C@H]3C(=O)C3=C(O)c4c(O)cc(C)c(O)c4C(=O)[C@]312	5.01µM*	nt	?	nt	?
O=C(CN1CCOCC1)Nc1ccc(Oc2ccccc2)cc1	-6.4%	14.4%	nt	3.6%	nt
COc1ccc(OC)c(C(=O)N2CCc3c(cnc(C)c3CNS(=O)(=O)N(C)C)C2)c1	nt	nt	-9.7%	nt	-11.5%
COc1ccc2nc(C)cc(N3CCN(c4ccccc4)CC3)c2c1	22.4µM*	-12.4%	-3.1%	?	-20.4%
COc1cc(OC)c(OC)cc1/C=N/N(C)c1ccccc1	8.91µM*	1.0%	-16.8%	?	nt
CCCCCCCc1cc2ccccc2c2c(C(=O)OCC)c(C(=O)OCC)c(C(=O)OCC)n12	nt	nt	nt	-5.4%[14.2 µM]	nt
CCc1nc(CN2CCOc3ccc(C(O)C4CCCCC4)cc3C2)c(C)[nH]1 (stereo unspecified)	nt	nt	-23.6%	nt	-25.1%
COc1ccc(OC)c2c1C(=O)c1ccccc1C2=O	-14.2%	-10.0%	76.8%	0.3%	-4.9%
COC(=O)c1ccc(/C=N/OCC(=O)NCc2ccc(F)cc2)cc1	?	-17.9%	-8.7%	-1.4%	-4.2%
O=C(COc1ccc([N+](=O)[O-])cc1)N1CCN(c2nnc(-c3ccccc3)c3ccccc23)CC1	12.6µM*	nt	nt	nt	nt
Cc1cccnc1NC(=O)c1ccc2c(c1)NC(=O)C(C)S2 (stereo unspecified)	19.7%	?	-6.4%	9.0%	i
CC(Sc1ccc(S(=O)(=O)N2CCOCC2)cn1)c1ccccc1Cl (stereo unspecified)	1.9%	8.91µM*	-13.8%	?	-12.6%
Cc1ccc2nc(CSc3nnc(NC(=O)COc4ccccc4F)s3)cc(=O)n2c1	nt	11.8%[46.1 µM]	-8.0%	nt	-3.3%
CS(=O)(=O)c1ccc(Sc2nc3ccccc3s2)c([N+](=O)[O-])c1	?	?	?	11.2µM*	?
CC(=O)/C(C#N)=C1\NC(=O)C(Cc2ccccc2)S1 (stereo unspecified)	-4.8%	?	118.7%	2.51µM*	?
Cc1cc(C)c(NC(=O)CSc2ccnc(=O)[nH]2)c(C)c1	nt	9.9%[46.1 µM]	2.1%	nt	-1.7%
Cc1oc2ccc(O)c(CN3CCCCCC3)c2c1C(=O)Nc1cccc(C(F)(F)F)c1	nt	?	?	?	-2.6%
Cc1ccc2nc(CSc3nnc4ccccn34)cc(=O)n2c1	12.1%	16.9%	-3.3%	10.5%[46.1 µM]	0.6%
CCc1ccc(N2CC(c3nnc(NC(=O)c4ccco4)s3)CC2=O)cc1 (stereo unspecified)	nt	?	-12.8%	1.3%[46.1 µM]	-2.8%
Cc1ccc2c(c1)C1CN(C)CCC1N2C(=O)CCCN1C(=O)c2cccc3cccc(c23)C1=O (stereo unspecified)	?	6.9%	-3.8%	7.94µM*	26.8%
CCc1nc(N)nc(N)c1-c1ccc(N(C)Cc2ccccc2)c([N+](=O)[O-])c1	?	?	1µM*	0.891µM*	?
Cc1ccc(S(=O)(=O)NC(CC(C)C)C(=O)N2CCOCCOCCOCC2)cc1 (stereo unspecified)	-4.2%	-13.4%	-7.6%	?	-4.9%
SMILES	HCV inh	LASV entry inh	VACV Venus inh	Marburg entry inh	VACV mCherry inh
CN(C)c1ccc(/C=C/c2cc3ccccc3c[n+]2C)cc1	nt	nt	-41.0%	nt	-24.6%
CCOc1ccc(NC(=O)CCCc2cc(-c3ccc(OCC)cc3)on2)cc1	1.4%	?	-9.5%	-20.8%[46.1 µM]	-4.4%
Cc1c(Cl)cccc1NC(=O)c1cc2sccc2n1Cc1ccc(F)cc1	nt	-12.8%[46.1 µM]	-2.7%	?	0.1%
FC(F)Oc1ccc(NC(=S)NC23CC4CC(CC(C4)C2)C3)cc1	?	2.51µM*	-22.4%	-28.8%[46.1 µM]	-2.8%
c1ccc(-c2nc3nc4ccccc4nc3n2Cc2ccco2)cc1	-16.7%	?	-2.0%	-12.2%	-10.7%
O=C1C(=C(I)I)c2ccccc2-c2ccccc21	8.91µM*	?	?	?	?
Cc1cc(S(=O)(=O)NC(C)C)ccc1OCC(=O)N1CCOCC1	18.5%	-2.0%	nt	0.2%	nt
CN(CC(=O)Nc1c(Cl)cccc1Cl)C(=O)Cc1ccsc1	12.9%	-10.1%	-8.2%	7.3%	-19.7%
Cc1nc2cc(NS(=O)(=O)c3c(C)c(C)cc(C)c3C)ccc2s1	2.82µM*	-7.2%	?	-26.8%	?
FC(F)Oc1ccc(NC(=S)Nn2cnnc2)cc1	5.01µM*	nt	nt	nt	nt
O=C(c1cccc(Cl)c1)N1CCN(c2ncnc3c2cnn3-c2ccccc2)CC1	-8.0%	?	-10.0%	-18.0%[46.1 µM]	-12.8%
Cc1ccc(O)c(C(=O)c2coc(=N)c(C(=O)NC(C)C)c2)c1	-11.0%	-0.1%	nt	-11.0%	nt
CC(O)(c1ccccc1)C(c1ccccc1)C1CCCCN1 (stereo unspecified)	6.8%	nt	0.0%[7.34 µM]	nt	i[7.34 µM]
CC(C)CNC(=O)c1cn(C2CCN(Cc3nc4ccccc4s3)CC2)nn1	nt	nt	0.0%	nt	i
COc1cc(NC(=O)c2ccc(C(C)(C)C)cc2)c(OC)cc1NC(=O)CN1CCCCC1	-8.7%	10µM*	4.7%	?	1.9%
COc1ccccc1NS(=O)(=O)c1cccc(NC(=O)c2cncc(Br)c2)c1	12.6µM*	?	-28.1%	3.55µM*	-9.2%
Cc1ccn(CCC(=O)N2CCOc3ccc(C(O)C4CCCCC4)cc3C2)n1 (stereo unspecified)	nt	nt	-5.0%	nt	-12.7%
Cc1nc2c(nc1C)C(=O)c1ccccc1C2=O	?	?	3.98µM*	14.1µM*	3.55µM*
Cc1c(O)ccc2c(CN(C)Cc3ccccc3)cc(=O)oc12	-21.0%	?	-13.2%	11.6µM*	i
CC1(C)Cc2c(C#N)c(SCC(=O)c3ccccc3)nc(N3CCOCC3)c2CS1	?	17.8µM*	-18.2%	-28.8%	-32.3%
COc1cccc(Nc2nc(-c3ccccc3)nc3ccccc23)c1	10µM*	?	-19.1%	?	-4.1%
COc1ccc(NC(=O)CC2C(=O)N(c3ccc(C)cc3)C(=O)N2C2CCCC2)cc1 (stereo unspecified)	nt	-22.9%[46.1 µM]	-5.3%	nt	-12.4%
COc1cc(-c2nnc(SCc3c(F)cccc3Cl)o2)cc(OC)c1OC	35.5µM*	?	-28.1%	-19.7%	nt
Cn1c(=O)c(C#N)c(-c2ccc(F)cc2)c2cc(C(=O)c3cc(Cl)cc(Cl)c3O)cnc21	11.2µM*	nt	nt	nt	nt
CCN1CCN(c2ccc(NC(=O)c3ccc4c(c3)[nH]c(=O)n4Cc3ccc(OC)cc3)cc2)CC1	?	?	?	7.94µM*	?
Cc1cccc(OCCSCc2nc3ccccc3[nH]2)c1	6.31µM*	?	-17.6%	?	nt

Assay outcomes from PubChem.
